This note sets out measurements from PubChem BioAssay (NCATS).

For test [1], the target named is Aldehyde dehydrogenase, mitochondrial (Homo sapiens) (UniProt P05091). The experiment in a line: qHTS for Inhibitors of the Aldehyde Dehydrogenase Family (ALDH2) Primary screen (AID 2061308). Note: nearly all actives have a fitted effect of over 55% in size.
Test [2] deals with Retinaldehyde dehydrogenase 3 (Homo sapiens) (UniProt P47895). In words: qHTS for Inhibitors of the Aldehyde Dehydrogenase Family (ALDH1A3) Primary screen (AID 2061315). (qHTS replaces the single test concentration by a dilution series.)

Records with an inconclusive call do not appear. A call without a number means that no potency is given here. Calls of active or inactive are those of the source. Calls come from the whole dose curve; as a rule, active = well fitted curve in the direction sought with a large enough effect; inconclusive = small, poorly fitted or top-dose-only effect, or another doubt; inactive = no such curve, though single readings can be large; an effect the other way counts as inactive or inconclusive.

Regarding `CC1=C(C(=O)Nc2nnc(-c3ccccc3)s2)C(c2nn(C)cc2Cl)N=C(Nc2nc3ccccc3o2)N1` (stereo unspecified), the Potency entry in test [1] and in test [2] was “inactive” each time.
Turning to `Cc1nc(Nc2ccccc2)c2nc(-c3ccccc3)n(CCN3CCOCC3)c2n1`, the Potency entry in test [1] and in test [2] was “inactive” throughout.
Regarding `COc1cc(Nc2nc(-c3ccncc3)nc3ccccc23)ccc1F`, the Potency entry in test [1] and in test [2] was “inactive” each time.
In the case of `CC(C)COc1ccc(-c2ccc(=O)n(CC(=O)NCCc3ccccc3)n2)cc1`, the Potency entry in test [1] and in test [2] was “inactive” throughout.
Regarding `Cc1cccc(-c2ccc(=O)n(CC(=O)NCCc3ccccc3)n2)c1`, the Potency result in test [1] and in test [2] was “inactive” in each case.
Regarding `CCc1nnc(NS(=O)(=O)c2ccc(NC(=S)NC(=O)/C=C/c3ccc(F)cc3)cc2)s1`, the Potency entry in test [1] and in test [2] was “inactive” each time.
In the case of `CCCCC(OC(=O)CNC(=O)c1ccccc1)C(=O)Nc1cc(C(F)(F)F)ccc1Cl` (stereo unspecified), the Potency entry in test [1] and in test [2] was “inactive” throughout.
Consider `Cn1c2cc(Br)sc2c2cnn(Cc3ccc(F)cc3F)c(=O)c21`, for which the Potency entry in test [1] and in test [2] was “inactive” throughout.
On to `Cc1ccnc(NC(=S)NC2CCCN(c3cccc(C(F)(F)F)c3)C2)c1` (stereo unspecified), for which the Potency result in test [1] and in test [2] was “inactive” each time.
For the compound `CCc1ccc(NC(=O)C(=O)NNC(=O)Cc2ccc(Cl)c(Cl)c2)cc1`, the Potency result in test [1] and in test [2] was “inactive” each time.
Regarding `Cc1ccc(OCCn2c(CCNC(=O)/C=C/c3ccccc3Cl)nc3ccccc32)cc1`, the Potency result in test [1] and in test [2] was “inactive” in each case.
For `CCOc1ccc(C(=O)Oc2ccc(-c3nc4ccccc4[nH]3)cc2)cc1[N+](=O)[O-]`, the Potency result in test [1] and in test [2] was “inactive” in each case.
As to `O=C(O)c1ccnc2c(O)cccc12`, the Potency entry in test [1] and in test [2] was “inactive” in each case.
For `CCNC(=O)C1CCN(C(=O)C(C)(C)NC(=O)Nc2ccccc2Cl)CC1`, the Potency entry in test [1] and in test [2] was “inactive” throughout.
Turning to `Cc1ccc(-c2ccc(=O)n(CC(=O)N(C)CCc3ccco3)n2)cc1`, the Potency entry in test [1] and in test [2] was “inactive” in each case.
Consider `Cc1cccc(S(=O)(=O)N2CCN(S(=O)(=O)c3ccc4c(c3)OCCO4)CC2)c1`, for which the Potency entry in test [1] and in test [2] was “inactive” each time.
For the compound `c1coc(CNc2nc(-c3cccs3)nc3ccccc23)c1`, the Potency result in test [1] and in test [2] was “inactive” each time.
Turning to `CC(=O)Nc1sc2c(c1-c1ccc(C)cc1)CCNC2`, the Potency entry in test [1] and in test [2] was “inactive” in each case.
On to `CC(C)(C)OC(=O)NCc1nnc(C(C(=O)OCc2ccccc2)c2ccccc2)s1` (stereo unspecified), for which the Potency entry in test [1] and in test [2] was “inactive” throughout.
In the case of `CSc1cnc(-c2ccccc2C(C)C)nc1NCc1ccc(-c2cccnc2)cc1`, the Potency result in test [1] and in test [2] was “inactive” throughout.
In the case of `O=C(Cc1ccc(Cl)c(Cl)c1)Nc1ccc([S+](=O)([O-])Nc2ccc([N+](=O)[O-])cc2)cc1`, the Potency result in test [1] and in test [2] was “inactive” each time.
For the compound `CCN(CC)CCCCn1c(-c2ccccc2)nc2c(NCCOC)nc(C)nc21`, the Potency entry in test [1] and in test [2] was “inactive” throughout.
Regarding `N#Cc1ccccc1CNc1nc2ncc(Br)cc2[nH]1`, the Potency result in test [1] and in test [2] was “inactive” in each case.
Take `O=C(O)c1cccc2c1C(=O)N(c1ccccc1)C2`: the Potency result in test [1] and in test [2] was “inactive” in each case.
With `COc1cccc(C2=Nn3c(nnc3-c3ccc(OC)c(OC)c3)SC2)c1`, the Potency result in test [1] and in test [2] was “inactive” in each case.
As to `FC(F)(F)c1cccc(-c2ccc(CNc3nc(-c4ccccc4C(F)(F)F)nc4ccccc34)cc2)c1`, the Potency entry in test [1] and in test [2] was “inactive” throughout.
As to `COCCNc1nc(C)nc2c1nc(-c1ccccc1)n2CCCN1CCCCC1C` (stereo unspecified), the Potency entry in test [1] and in test [2] was “inactive” throughout.
`O=C(OCC#CCSc1nnc(-c2cccc3ccccc23)o1)c1ccccc1`: the Potency result in test [1] and in test [2] was “inactive” throughout.
Consider `COc1ccccc1NC(=O)C(OC(=O)CNC(=O)c1ccccc1)c1ccccc1` (stereo unspecified), for which the Potency entry in test [1] and in test [2] was “inactive” in each case.
Take `CC(C)c1ccccc1-c1nc(NCc2ccc(-c3cccnc3)cc2)c2[nH]cnc2n1`: the Potency result in test [1] and in test [2] was “inactive” each time.
Consider `Cc1cc(N[S+](=O)([O-])c2ccc(NC(=O)Cc3ccccc3Cl)cc2)no1`, for which the Potency entry in test [1] and in test [2] was “inactive” throughout.
Take `COc1cc(/C=C/CO)cc(OC)c1O[C@@H]1O[C@H](CO[C@@H]2O[C@H](CO)[C@@H](O)[C@H](O)[C@H]2O)[C@@H](O)[C@H](O)[C@H]1O`: the Potency result in test [1] and in test [2] was “inactive” throughout.
As for `CCCCC(O)C(=O)Nc1cc(C(F)(F)F)ccc1Cl` (stereo unspecified), the Potency entry in test [1] and in test [2] was “inactive” each time.
As to `CCN(CC)CCCC(C)n1c(-c2ccccc2)nc2c(NCc3ccccc3)nc(C)nc21` (stereo unspecified), the Potency result in test [1] and in test [2] was “inactive” each time.
For `CC(=O)O[C@@H]1CC(C)=C2[C@H]1[C@H](C)CC[C@H]2/C=C(\C)C(=O)O`, the Potency result in test [1] and in test [2] was “inactive” throughout.
On to `O=C(OCC#CCSc1nnc(-c2cccc3ccccc23)o1)C1CCC1`, for which the Potency entry in test [1] and in test [2] was “inactive” in each case.
Turning to `COc1ccc(C2=Nn3c(nnc3-c3ccccc3C(F)(F)F)SC2)cc1OCC1CC1`, the Potency result in test [1] and in test [2] was “inactive” in each case.
Consider `Cc1ccc(-c2csc(NC(=O)c3ccccc3NS(=O)(=O)c3ccc(C)cc3)n2)cc1`, for which the Potency result in test [1] and in test [2] was “inactive” each time.
In the case of `CC(=O)Nc1sc2c(c1-c1ccc3nonc3c1)CCNC2`, the Potency result in test [1] and in test [2] was “inactive” each time.
For `Cc1nc(-c2ccccc2)oc1-c1ccc2ncnc(NCCc3cnc[nH]3)c2c1`, the Potency result in test [1] and in test [2] was “inactive” each time.
Regarding `O=S(=O)(Nc1nc(CN2CCOCC2)nc2sc3c(c12)CCC3)c1ccc2c(c1)OCCO2`, the Potency result in test [1] and in test [2] was “inactive” in each case.
In the case of `Cc1cc(NS(=O)(=O)c2cc3c(cc2F)NC(=O)CC3)ccc1F`, the Potency result in test [1] and in test [2] was “inactive” in each case.
As for `N#Cc1nc(-c2cccc3ccccc23)oc1NC1CNC1`, the Potency entry in test [1] and in test [2] was “inactive” each time.
